From the supplement of paper PMC11732987, “Enantioselective OTUD7B fragment discovery through chemoproteomics screening and high-throughput optimisation” (Communications Chemistry, 2025)

Experiments:
Assay in all cases: log2 ratio of Biotin-Ahx-Ub-VS probe labelling (fragment/DMSO); higher = less target engagement (more negative = stronger competition), active = hit call of the paper (q ≤ 0.05, log2 ratio ≤ -1)
Conditions in all cases: compound concentration: 200 uM; treatment time: 3 h
[1] = target: T1, USP19 (UniProt O94966)
T1 sequence (whole entry): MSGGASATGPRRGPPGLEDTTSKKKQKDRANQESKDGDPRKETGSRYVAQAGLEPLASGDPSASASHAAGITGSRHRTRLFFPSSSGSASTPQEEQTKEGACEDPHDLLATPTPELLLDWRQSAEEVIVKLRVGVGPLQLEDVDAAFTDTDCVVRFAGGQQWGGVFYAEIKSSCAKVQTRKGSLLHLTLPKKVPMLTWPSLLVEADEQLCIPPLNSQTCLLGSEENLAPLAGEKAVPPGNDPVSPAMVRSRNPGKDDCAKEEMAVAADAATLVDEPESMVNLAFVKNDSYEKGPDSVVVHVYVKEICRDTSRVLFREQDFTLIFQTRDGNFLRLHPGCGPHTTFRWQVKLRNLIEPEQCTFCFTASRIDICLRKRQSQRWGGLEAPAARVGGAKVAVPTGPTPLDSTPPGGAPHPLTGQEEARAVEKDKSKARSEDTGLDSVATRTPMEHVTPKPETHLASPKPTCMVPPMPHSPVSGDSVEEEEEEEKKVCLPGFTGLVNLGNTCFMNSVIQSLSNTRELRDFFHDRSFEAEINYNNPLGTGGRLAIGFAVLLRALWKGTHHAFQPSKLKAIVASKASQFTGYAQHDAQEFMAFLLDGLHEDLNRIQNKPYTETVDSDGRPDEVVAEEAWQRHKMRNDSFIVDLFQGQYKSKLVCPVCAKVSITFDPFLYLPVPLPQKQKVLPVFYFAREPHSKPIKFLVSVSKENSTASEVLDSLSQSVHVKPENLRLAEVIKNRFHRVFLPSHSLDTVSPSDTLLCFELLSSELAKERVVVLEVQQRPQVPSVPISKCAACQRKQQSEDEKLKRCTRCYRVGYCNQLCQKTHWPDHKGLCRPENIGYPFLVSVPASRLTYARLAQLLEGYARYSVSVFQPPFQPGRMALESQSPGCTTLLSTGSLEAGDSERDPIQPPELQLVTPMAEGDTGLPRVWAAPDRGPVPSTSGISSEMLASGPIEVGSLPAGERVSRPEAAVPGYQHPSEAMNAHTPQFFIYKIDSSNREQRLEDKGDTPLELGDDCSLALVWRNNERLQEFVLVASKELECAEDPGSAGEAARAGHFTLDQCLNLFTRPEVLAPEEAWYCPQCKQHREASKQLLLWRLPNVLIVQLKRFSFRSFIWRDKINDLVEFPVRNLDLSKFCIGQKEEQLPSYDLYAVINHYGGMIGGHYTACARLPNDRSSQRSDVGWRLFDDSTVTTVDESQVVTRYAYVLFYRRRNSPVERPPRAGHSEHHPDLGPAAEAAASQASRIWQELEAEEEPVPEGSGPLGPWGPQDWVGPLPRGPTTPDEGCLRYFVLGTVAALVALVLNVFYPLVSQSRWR
In short: (§1)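 Labelled DUBs were enriched with NeutrAvidin, digested with LysC and trypsin, and run by diaPASEF LC-MS/MS. The labelling used Biotin-Ahx-Ub-VS at 0.5 µM final for 1 h on HEK293T lysate (495 µg per sample) previously treated in triplicate with fragment at 200 µM or vehicle for 3 h. Values are average log2 fragment/vehicle ratios by unpaired t-test on global-median-normalised Spectronaut quantities of proteins with ≥2 unique peptides.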

[2] = target: T2, USP22 (UniProt Q9UPT9)
T2 sequence (whole entry): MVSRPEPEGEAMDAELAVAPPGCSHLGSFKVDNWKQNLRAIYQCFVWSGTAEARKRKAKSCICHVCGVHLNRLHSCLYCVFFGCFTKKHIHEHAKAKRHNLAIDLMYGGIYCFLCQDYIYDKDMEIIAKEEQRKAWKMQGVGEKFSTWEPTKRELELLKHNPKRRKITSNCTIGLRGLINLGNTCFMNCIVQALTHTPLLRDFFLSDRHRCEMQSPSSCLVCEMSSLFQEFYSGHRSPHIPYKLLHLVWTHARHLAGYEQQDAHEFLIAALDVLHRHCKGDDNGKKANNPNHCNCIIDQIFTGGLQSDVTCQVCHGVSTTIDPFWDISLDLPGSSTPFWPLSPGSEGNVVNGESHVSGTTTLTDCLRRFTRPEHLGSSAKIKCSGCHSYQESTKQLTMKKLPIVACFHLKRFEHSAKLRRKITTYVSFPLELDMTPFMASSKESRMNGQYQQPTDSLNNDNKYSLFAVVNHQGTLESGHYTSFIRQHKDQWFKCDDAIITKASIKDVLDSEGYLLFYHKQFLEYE
In short: as §1

[3] = target: USP24 (UniProt Q9UPU5)
In short: as §1

[4] = target: T3, USP25 (UniProt Q9UHP3)
T3 sequence (whole entry): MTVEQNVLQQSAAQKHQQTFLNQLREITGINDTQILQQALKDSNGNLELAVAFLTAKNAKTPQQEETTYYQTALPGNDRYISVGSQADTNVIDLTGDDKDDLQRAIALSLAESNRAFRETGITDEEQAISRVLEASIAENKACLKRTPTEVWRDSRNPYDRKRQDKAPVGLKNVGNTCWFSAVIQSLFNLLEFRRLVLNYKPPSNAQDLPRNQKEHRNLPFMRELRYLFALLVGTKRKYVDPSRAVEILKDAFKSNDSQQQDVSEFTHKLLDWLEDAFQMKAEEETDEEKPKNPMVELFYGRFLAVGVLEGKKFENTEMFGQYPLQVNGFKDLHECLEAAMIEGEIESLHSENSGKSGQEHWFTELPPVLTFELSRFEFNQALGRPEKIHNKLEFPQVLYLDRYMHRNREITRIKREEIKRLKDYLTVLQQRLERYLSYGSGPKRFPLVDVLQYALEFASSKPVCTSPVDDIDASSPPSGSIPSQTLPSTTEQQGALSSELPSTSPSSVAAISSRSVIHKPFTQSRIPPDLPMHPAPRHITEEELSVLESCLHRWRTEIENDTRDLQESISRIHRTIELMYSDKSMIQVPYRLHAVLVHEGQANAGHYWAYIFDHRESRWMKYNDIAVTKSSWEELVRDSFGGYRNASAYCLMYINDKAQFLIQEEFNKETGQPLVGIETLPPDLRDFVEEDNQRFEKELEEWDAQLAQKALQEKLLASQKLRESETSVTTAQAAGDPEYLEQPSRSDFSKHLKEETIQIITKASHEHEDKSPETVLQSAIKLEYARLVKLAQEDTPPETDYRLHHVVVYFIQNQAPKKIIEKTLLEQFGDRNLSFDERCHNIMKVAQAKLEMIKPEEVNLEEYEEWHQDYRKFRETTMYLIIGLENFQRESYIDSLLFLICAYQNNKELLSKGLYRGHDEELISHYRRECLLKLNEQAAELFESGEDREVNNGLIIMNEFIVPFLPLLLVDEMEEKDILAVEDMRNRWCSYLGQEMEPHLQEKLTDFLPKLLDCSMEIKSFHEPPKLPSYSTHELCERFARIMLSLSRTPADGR
In short: as §1

[5] = target: T4, USP28 (UniProt Q96RU2)
T4 sequence (whole entry): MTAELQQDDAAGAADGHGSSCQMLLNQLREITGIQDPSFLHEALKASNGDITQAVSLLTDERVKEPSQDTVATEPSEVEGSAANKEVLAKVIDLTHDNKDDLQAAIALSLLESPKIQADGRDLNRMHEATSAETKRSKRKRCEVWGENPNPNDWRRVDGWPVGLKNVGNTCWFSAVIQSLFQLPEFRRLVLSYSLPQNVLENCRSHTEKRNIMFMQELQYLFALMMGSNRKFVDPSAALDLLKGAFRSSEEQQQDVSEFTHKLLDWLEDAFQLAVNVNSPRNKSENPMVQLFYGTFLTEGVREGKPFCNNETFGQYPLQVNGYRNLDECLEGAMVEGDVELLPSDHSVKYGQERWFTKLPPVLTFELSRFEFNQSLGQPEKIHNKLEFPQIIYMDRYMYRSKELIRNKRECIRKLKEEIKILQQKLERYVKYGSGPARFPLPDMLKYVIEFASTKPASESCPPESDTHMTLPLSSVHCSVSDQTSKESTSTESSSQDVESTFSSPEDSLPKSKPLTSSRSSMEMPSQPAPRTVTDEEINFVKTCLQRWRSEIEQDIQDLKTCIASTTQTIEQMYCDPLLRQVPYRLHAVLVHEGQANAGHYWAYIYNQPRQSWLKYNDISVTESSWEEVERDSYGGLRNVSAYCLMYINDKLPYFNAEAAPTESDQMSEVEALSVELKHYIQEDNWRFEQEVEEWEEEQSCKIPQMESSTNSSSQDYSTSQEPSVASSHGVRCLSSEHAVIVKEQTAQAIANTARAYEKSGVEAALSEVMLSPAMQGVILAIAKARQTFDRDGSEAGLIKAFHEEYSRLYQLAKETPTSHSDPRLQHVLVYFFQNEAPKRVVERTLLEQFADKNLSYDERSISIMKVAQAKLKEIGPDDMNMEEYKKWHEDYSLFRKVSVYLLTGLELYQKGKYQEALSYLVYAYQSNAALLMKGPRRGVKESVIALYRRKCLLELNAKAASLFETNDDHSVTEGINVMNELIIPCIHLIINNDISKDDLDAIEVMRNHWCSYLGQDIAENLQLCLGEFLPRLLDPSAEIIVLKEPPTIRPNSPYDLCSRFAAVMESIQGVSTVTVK
In short: as §1

Measured: log2 ratio of Biotin-Ahx-Ub-VS probe labelling

Sequence of USP24 (Q9UPU5 whole entry): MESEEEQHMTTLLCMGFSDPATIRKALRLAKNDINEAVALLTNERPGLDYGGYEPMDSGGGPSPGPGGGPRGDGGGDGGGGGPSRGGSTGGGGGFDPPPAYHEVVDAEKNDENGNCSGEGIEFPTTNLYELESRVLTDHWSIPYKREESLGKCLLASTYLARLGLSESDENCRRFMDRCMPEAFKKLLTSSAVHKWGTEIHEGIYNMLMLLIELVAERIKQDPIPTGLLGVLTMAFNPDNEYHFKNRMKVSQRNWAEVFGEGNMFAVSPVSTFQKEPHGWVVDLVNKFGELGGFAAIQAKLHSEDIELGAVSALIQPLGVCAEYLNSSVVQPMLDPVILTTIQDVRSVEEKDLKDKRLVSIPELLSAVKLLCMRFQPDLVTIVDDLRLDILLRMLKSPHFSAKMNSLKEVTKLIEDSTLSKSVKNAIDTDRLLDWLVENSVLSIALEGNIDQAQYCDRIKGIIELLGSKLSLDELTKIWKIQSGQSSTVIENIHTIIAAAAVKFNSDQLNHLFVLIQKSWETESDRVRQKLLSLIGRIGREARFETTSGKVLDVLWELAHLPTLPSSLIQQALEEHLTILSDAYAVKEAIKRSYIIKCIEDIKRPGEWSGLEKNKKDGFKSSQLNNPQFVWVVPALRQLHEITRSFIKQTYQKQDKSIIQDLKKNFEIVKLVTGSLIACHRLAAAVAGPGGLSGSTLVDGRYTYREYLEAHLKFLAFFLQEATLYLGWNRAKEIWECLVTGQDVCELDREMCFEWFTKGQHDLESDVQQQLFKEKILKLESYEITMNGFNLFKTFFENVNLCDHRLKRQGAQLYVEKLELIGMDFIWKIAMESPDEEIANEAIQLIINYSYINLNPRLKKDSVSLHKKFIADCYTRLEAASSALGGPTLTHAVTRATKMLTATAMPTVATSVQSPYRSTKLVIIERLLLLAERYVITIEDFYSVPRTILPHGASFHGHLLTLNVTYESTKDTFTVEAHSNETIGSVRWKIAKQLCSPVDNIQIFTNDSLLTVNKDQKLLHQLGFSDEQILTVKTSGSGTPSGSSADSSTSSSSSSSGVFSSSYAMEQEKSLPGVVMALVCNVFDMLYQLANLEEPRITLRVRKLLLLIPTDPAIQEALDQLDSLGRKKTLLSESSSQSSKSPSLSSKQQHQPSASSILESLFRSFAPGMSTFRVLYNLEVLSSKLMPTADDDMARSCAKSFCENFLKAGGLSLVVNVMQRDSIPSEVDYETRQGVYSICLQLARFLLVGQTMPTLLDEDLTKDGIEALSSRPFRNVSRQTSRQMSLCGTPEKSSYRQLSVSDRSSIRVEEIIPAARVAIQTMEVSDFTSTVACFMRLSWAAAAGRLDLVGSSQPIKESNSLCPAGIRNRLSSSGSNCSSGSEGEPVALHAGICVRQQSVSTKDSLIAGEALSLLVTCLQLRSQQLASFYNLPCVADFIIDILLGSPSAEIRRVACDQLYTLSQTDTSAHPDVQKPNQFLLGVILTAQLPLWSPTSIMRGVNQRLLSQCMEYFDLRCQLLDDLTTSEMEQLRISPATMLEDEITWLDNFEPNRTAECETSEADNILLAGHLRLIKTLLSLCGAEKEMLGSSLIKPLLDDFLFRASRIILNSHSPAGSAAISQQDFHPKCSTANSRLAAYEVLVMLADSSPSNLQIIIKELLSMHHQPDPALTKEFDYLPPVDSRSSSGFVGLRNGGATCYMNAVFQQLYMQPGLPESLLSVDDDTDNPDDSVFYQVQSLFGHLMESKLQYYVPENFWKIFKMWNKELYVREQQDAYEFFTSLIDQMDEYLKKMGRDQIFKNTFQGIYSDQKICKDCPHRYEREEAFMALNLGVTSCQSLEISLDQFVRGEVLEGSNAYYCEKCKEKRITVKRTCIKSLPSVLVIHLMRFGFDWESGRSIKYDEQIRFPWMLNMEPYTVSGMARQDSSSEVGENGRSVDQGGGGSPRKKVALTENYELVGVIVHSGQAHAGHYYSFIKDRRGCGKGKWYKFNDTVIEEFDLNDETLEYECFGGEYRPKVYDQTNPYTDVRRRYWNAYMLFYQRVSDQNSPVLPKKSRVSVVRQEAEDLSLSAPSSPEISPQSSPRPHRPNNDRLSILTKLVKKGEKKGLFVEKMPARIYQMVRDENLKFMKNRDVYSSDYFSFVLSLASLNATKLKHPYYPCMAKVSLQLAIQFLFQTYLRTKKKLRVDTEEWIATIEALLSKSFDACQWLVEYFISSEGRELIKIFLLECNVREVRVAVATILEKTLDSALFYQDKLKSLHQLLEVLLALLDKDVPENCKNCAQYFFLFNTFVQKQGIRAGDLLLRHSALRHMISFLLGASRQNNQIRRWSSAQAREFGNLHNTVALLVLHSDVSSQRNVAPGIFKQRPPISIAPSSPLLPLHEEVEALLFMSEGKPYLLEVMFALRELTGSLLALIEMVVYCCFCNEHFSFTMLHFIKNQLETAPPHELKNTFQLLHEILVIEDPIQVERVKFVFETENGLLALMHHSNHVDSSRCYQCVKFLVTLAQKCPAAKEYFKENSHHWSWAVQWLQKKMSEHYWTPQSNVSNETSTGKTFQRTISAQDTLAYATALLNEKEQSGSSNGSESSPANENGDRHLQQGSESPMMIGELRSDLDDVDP

O=C(CCl)NCc1noc(C2CC2)n1
inactive: [1] 0.0297 | [2] -0.122 | [3] -0.225 | [4] -0.329 | [5] -0.393
